Compound activity (PubChem)
This is a sample that favours compounds with a hit; in the whole collection about 2.6% have one here.
EWS-Fli block: inhibitors of EWS/Fli oncoprotein transcriptional activity | A673 NR0B1-luciferase reporter, viability-normalised | inhibition, % at 12.6 µM | actives 0.67% (n = 350,000) | AID 651661;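 active = mean inhibition of at least 50% after viability correction, with every replicate also passing that limit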;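 note: firefly luciferase signal divided by Alamar Blue viability fluorescence both relative to DMSO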
CF NFkB inh: cystic fibrosis NF-kB activation inhibition | KKLEB NF-kB-GFP reporter, PAF-induced, GFP fluorescence overnight | inhibition, % at 5 µM | actives 0.86% (n = 360,000);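 active = at least 50% inhibition at 5 µM, scaled per plate between neutral and stimulator controls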;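 note: PAF is a Pseudomonas aeruginosa culture filtrate used as stimulus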
KKLEB cytotox: counter-screen for CF NF-kB inhibitors: cytotoxicity; AID 602141; actives 0.36% (n = 360,000); KKLEB CF airway cells viability, ATPlite luminescence, overnight; hits give low values; cells stimulated with P. aeruginosa culture filtrate; activity change (cytotoxicity), % at 5 µM;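 active = corrected activity change at or below -50% at 5 µM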
TROY signal inh: blocks TROY-dependent signaling in reporter cells. inhibition, % at 10 µM. Q293 LMP1-TROYcd NF-kB luciferase reporter, 4 h. actives 0.98% (n = 360,000). AID 1347056;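 active = compounds whose plate-normalised and pattern-corrected inhibition of the luciferase reporter signal at the single screening dose is 50% or more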
LGR2 antag: Drosophila LGR2 receptor signaling inhibition. actives 0.35% (n = 380,000). HEK293 LGR2, CRE-luciferase, bursicon-stimulated, 4 h. inhibition, % at 9.99 µM. AID 720647;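 active = drop in luminescence signal, shown as inhibition above about 50% in the replicate tests, limit read from the data, passing the limit was not always enough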;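 note: agonist challenge used bursicon conditioned medium at about half maximal strength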
TWEAK Fn14 block: blocks TWEAK-Fn14 interaction in a reporter cell assay; TWEAK-stimulated Fn14 reporter cells, luciferase luminescence, 8 h; inhibition, % at 10 µM; actives 2% (n = 360,000); in the data active = inhibition above about 50%
Large screens that a line does not name were inactive.

c1cncc(Cc2cc3ccccc3[nH]2)c1	none (no result: EWS-Fli block)
CCCCc1ccc(NC(=S)NCc2cccc(OC)c2)cc1	none
CC1(C)Cc2ccccc2C(C(=O)c2ccccc2)=N1	none
COc1cccc(NC(=O)Nc2cccc(C(=O)O)c2)c1	EWS-Fli block 75, LGR2 antag 97
CC[n+]1ccc(/C=C/c2ccc(N(C)C)cc2)c2ccccc21	EWS-Fli block 58.4
Oc1c(Cl)cc(Cl)cc1/C=N/NC(=S)NC1CC2C=CC1C2 (stereo not given)	CF NFkB inh 50, KKLEB cytotox -72
CCCNC(=O)C[C@@H]1CC[C@@H]2[C@@H](COc3ccc(NC(=O)Nc4c(C)noc4C)cc3C(=O)N2C)O1	none (no result: CF NFkB inh, KKLEB cytotox, TROY signal inh, TWEAK Fn14 block)
C[C@H](CO)N1C[C@H](C)[C@H](CN(C)C)Oc2c(NC(=O)Nc3ccc(C(F)(F)F)cc3)cccc2C1=O	none (no result: CF NFkB inh, KKLEB cytotox, TROY signal inh, TWEAK Fn14 block)
C[C@@H]1CN([C@H](C)CO)C(=O)c2cc(C#C[C@@H](C)O)cnc2O[C@@H]1CN(C)Cc1cccc(F)c1	none (no result: CF NFkB inh, KKLEB cytotox, TROY signal inh, TWEAK Fn14 block)
CO[C@H](C(=O)N(C)C[C@H]1OCc2ccccc2-c2ccccc2C(=O)N([C@@H](C)CO)C[C@H]1C)c1ccccc1	none (no result: CF NFkB inh, KKLEB cytotox, TROY signal inh, TWEAK Fn14 block)
COc1ccc(S(=O)(=O)Nc2cccc3c2O[C@@H](CN(C)CC2CC2)[C@H](C)CN([C@H](C)CO)C3=O)cc1	none (no result: CF NFkB inh, KKLEB cytotox, TROY signal inh, TWEAK Fn14 block)
O=C(Nc1nc2ccccc2[nH]1)c1ccccc1F	TROY signal inh 84, TWEAK Fn14 block 102 (no result: EWS-Fli block, LGR2 antag)
Nc1c(C(=O)Nc2ccccc2)nnn1-c1ccc2c(c1)OCCO2	TWEAK Fn14 block 56
COc1ccc2c3c(n(C)c2c1)[C@@H](CO)N(CC1CCOCC1)CC31CN(Cc2nccs2)C1	none (no result: CF NFkB inh, KKLEB cytotox, TROY signal inh, TWEAK Fn14 block)
CN(C)c1ccc(NC(=O)c2cnsn2)cc1	LGR2 antag 71, TWEAK Fn14 block 74
COc1ccccc1Cc1c(-c2ccc(C)cc2)nc2c(C)cc(Br)cn12	none
Cc1ccc2c(c1)c(C1=c3ccccc3=NC1=O)c(O)n2C	EWS-Fli block 64, CF NFkB inh 53
O=C(NCCc1ccccc1)c1ccc2c(c1)OCCCO2	EWS-Fli block 89.0, KKLEB cytotox -51.7, TROY signal inh 83.7, LGR2 antag 101.8, TWEAK Fn14 block 101.2
COc1cc(/C=N/O)ccc1OCc1ccc(Cl)cc1	none (no result: CF NFkB inh, KKLEB cytotox, TROY signal inh, LGR2 antag, TWEAK Fn14 block)
COc1ccc(NC(=O)C2CCCN(CCCc3ccccc3)C2)cc1OCC(C)C (stereo not given)	EWS-Fli block 61
O=C(C(=Cc1ccc(F)cc1)C(=O)c1ccccc1)c1ccccc1	TWEAK Fn14 block 78
COc1ccc(-n2c(C(C)n3nc(C)c([N+](=O)[O-])c3C)n[nH]c2=S)cc1 (stereo not given)	none (no result: EWS-Fli block, LGR2 antag)
O=C(NC(c1ccc(F)cc1)c1ccc2ccccc2n1)C1CCN(Cc2ccc3ccccc3n2)CC1 (stereo not given)	none
CC(=O)Nc1cccc(-c2cc(NC=O)c3ncc(-c4cccc(C(C)=O)c4)n3c2)c1	none
COc1cc(CCNC2=CC(=O)c3ncccc3C2=O)ccc1O	CF NFkB inh 78
CCN(C(=O)c1cnc(N2CCN(c3ncccn3)CC2)c2ccccc12)c1cccc(Cl)c1	TWEAK Fn14 block 66 (no result: EWS-Fli block, LGR2 antag)
CCCc1nc2ccc(NC(C)=O)cc2c(=O)n1Cc1ccc(Cl)cc1	none
O=C1C=C(N(CCO)Cc2ccccc2)c2ccccc2C1=O	CF NFkB inh 68 (no result: EWS-Fli block, LGR2 antag)
O=C([C@@H]1[C@@H](CO)[C@@H]2Cn3c(ccc(C4=CCCCC4)c3=O)[C@H]1N2)N1CCCCC1	none (no result: CF NFkB inh, KKLEB cytotox, TROY signal inh, TWEAK Fn14 block)
CC(C)CCn1c(Sc2nc3ccccc3o2)nc2c1c(=O)[nH]c(=O)n2C	TWEAK Fn14 block 67 (no result: EWS-Fli block)
O=C(C(=Cc1ccc(F)cc1)c1ccccc1)c1ccc(O)cc1	none
COc1cc(OC)c(OC)cc1CNC(=O)c1cccc(S(=O)(=O)N2CCc3ccccc3C2)c1	TROY signal inh 51, TWEAK Fn14 block 81
C[C@H](CO)N1C[C@H](C)[C@@H](CN(C)C(=O)Nc2ccc(C(F)(F)F)cc2)Oc2c(NC(=O)c3cnccn3)cccc2C1=O	none (no result: CF NFkB inh, KKLEB cytotox, TROY signal inh, TWEAK Fn14 block)
CN(C(=O)c1cnc(N2CCN(c3ncccn3)CC2)c2ccccc12)c1ccc(Cl)cc1	none (no result: EWS-Fli block)
O=C(CCl)N1c2ccccc2Oc2ccc3ccccc3c21	TROY signal inh 73, TWEAK Fn14 block 69
Nc1ncnc2c1ncn2C1O[C@H](CO)[C@@H](O)[C@@H]1O (stereo not given in full)	none
